High-throughput results (PubChem)
GRIN3A LBD mod = modulators (binders) of human NR3A ligand-binding domain; hit rate 2.5% among 340,000; NR3A LBD differential scanning fluorimetry, Tm shift; 0% = protein alone, 100% = glycine-bound protein; AID 1259313; Tm shift relative to glycine control, % at 25 µM;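 active means melting temperature shift of at least 10% of the positive control shift, at one fixed dose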
NadD block = blocks S. aureus nicotinate mononucleotide adenylyltransferase; hit rate 0.78% among 360,000; purified NadD enzyme, colorimetric absorbance read-out; inhibition, % at 20 µM; in the data active means inhibition above about 26%
FAS TE block = inhibitors of human fatty acid synthase thioesterase domain; inhibition, % at 15 µM; P49327; AID 602261; recombinant FAS-TE, OMFH fluorogenic substrate, fluorescence endpoint; hit rate 0.67% among 360,000;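 active means compounds whose normalised, plate-corrected inhibition of enzyme fluorescence in the single-dose primary screen is 50% or more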;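 further: 0% = DMSO with enzyme and 100% = substrate without enzyme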
rCAG RNA binder = r(CAG) repeat RNA binding. TO-PRO-1 dye displacement fluorescence. inhibition, % at 3 µM. hit rate 1.3% among 370,000. AID 651821;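 active means inhibition above the plate cutoff, the mean of all test compounds on that plate plus 3 SD, cut at about 35% in these data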;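 further: 0% = DMSO alone and 100% = 100 µM mitoxantrone as full dye displacement; higher means more dye released from RNA so lower well fluorescence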
rCAG bind conf = r(CAG) RNA repeat binding, confirmation. shares compounds with rCAG RNA binder. hit rate 70% among 4,300. TO-PRO-1 dye displacement fluorescence. AID 652065. inhibition, % at 3 µM;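 active means inhibition above a per-plate cutoff, the mean inhibition of sample wells plus 3 SD, cut at about 35% in these data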;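 further: loss of TO-PRO-1 fluorescence as compound displaces dye from 1x1 AA loop RNA; 0% = DMSO only wells and 100% = 100 µM mitoxantrone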
DNA CAG counter = DNA CAG dye complex inhibition counter-screen; shares compounds with rCAG RNA binder; d(CAG) DNA oligo TO-PRO-1 dye displacement, fluorescence; inhibition, % at 3 µM; hit rate 94% among 4,300; AID 652068;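 active means inhibition above its plate's cutoff, the mean test-well inhibition plus 3 SD, cut at about 4.8% in these data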;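 further: 0% = DNA dye mix with DMSO and 100% = 100 µM mitoxantrone; hits displace the dye from DNA and so lower well fluorescence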
dCAG dye DR = disrupts DNA CAG TO-PRO-1 complex in dose response. shares compounds with rCAG RNA binder. hit rate 20% among 250. AID 686960. IC50, µM. DNA CAG/GTC duplex TO-PRO-1 dye displacement fluorescence; in the data active means IC50 below about 10 µM
Active calls of the source: *; i = inactive; . = no result shown. The list is not random: actives were taken first. Their share in the collection is about 4.3%.

SMILES	GRIN3A LBD mod	NadD block	FAS TE block	rCAG RNA binder	rCAG bind conf	DNA CAG counter	others
S=C(Nc1ccccc1Cl)Nc1ccc(Cl)cc1Cl	0	7	-5	2	.	.
CC(C)c1ccc(CC(=O)N2CCC2(C)C(=O)NS(=O)(=O)c2cccc(OC(F)F)c2)cc1 (configuration not stated)	.	-2	-8	35*	27	4
O=[N+]([O-])c1cc(Br)c(O)c(/C=N/Nc2nnnn2-c2cccc3ccccc23)c1	4	15	5	92*	89*	63*
O=[N+]([O-])c1cccc(NCCCN2CCC(C(O)(c3ccccc3)c3ccccc3)CC2)c1	.	.	.	4	.	.
COc1ccc(-n2c(Cc3cccs3)nnc2SCC(=O)Nc2ccc(OCc3ccccc3)cc2)cc1	.	.	.	12	.	.
CCOC(=O)Cc1csc(NC(=O)Nc2ccc(Cl)cc2)n1	-7	-6	6	40*	43*	17*
Cc1ccc(C)c(S(=O)(=O)C(C#N)c2nc3ccccc3nc2N2CC(C)OC(C)C2)c1 (configuration not stated)	1	12	-1	38*	75*	41*
O=C(Nc1nc(-c2ccco2)c(-c2ccco2)s1)C1CCC1	-8	9	8	37*	21	11*
CC(C)C[C@@H]1COc2cccc(N3CCSCC3)c2S(=O)(=O)N1C	.	.	.	1	.	.
O=C(COC(=O)c1cc([N+](=O)[O-])ccc1N1CCOCC1)c1ccc(OC(F)F)cc1OC(F)F	-3	-7	48	7	.	.
O=C(CSc1nnc(COc2ccccc2)n1Cc1ccco1)Nc1ccc2c(c1)OCO2	.	.	.	3	.	.
COC(=O)[C@]12C[C@H](CC(=O)N3CCC(c4ccccc4)CC3)C(=O)N(CCC3=CCCCC3)C1=C[C@H](C(C)C)O[C@@H]2C1CC1	.	.	.	7	.	.
COc1ccc(-n2c(SCC(=O)Nc3ccc(S(=O)(=O)Nc4nccs4)cc3)nnc2-c2cccs2)cc1	.	.	.	73*	72*	33*	dCAG dye DR=i
Cc1cc2c(c(=O)o1)[C@@]1(C(=O)N(C)c3cc(Br)ccc31)C1=C(CCCC1=O)O2	.	.	.	0	.	.
COC(=O)C1=C(C)N(C)C(=NCc2ccc(OC)cc2)NC1c1ccc(Cl)cc1 (configuration not stated)	.	.	.	9	.	.
CCOc1ccccc1Nc1nnc(SCC(=O)NC(Cc2c[nH]c3ccccc23)C(=O)O)s1 (configuration not stated)	-1	7	-2	39*	33	10*
CCCCc1ccc(NC(=O)CSCc2cc(=O)[nH][nH]2)cc1	-2	4	-24	42*	15	4.5*
CC(C)N(C[C@@H]1CSCCS(=O)(=O)N1)C1CCCCC1	.	.	.	1	.	.
NCc1csc(NC(=O)Nc2cccc(Cl)c2)n1	.	5	-10	35*	10	8.4*
COc1ccc(NC(=O)Nc2ccc3c(c2)C(=O)N([C@H](C)CO)C[C@H](C)[C@H](CN(C)Cc2ccc(C(=O)O)cc2)OCCCC[C@@H](C)O3)cc1	.	16	-4	37*	42*	10*
O=S(=O)(Nc1nc2ccccc2nc1N1CCN(c2ccccn2)CC1)c1ccc(Cl)cc1	2	8	8	54*	64*	31*
COc1cccc(NS(=O)(=O)c2ccc3c(c2)C2C=CCC2C(c2ccc(C(=O)O)cc2)N3)c1 (configuration not stated)	3	20	10	96*	90*	62*
CC1(C(=O)NS(=O)(=O)c2ccc3c(c2)CCO3)CCN1C(=O)c1ccccc1CCc1ccccc1 (configuration not stated)	.	-5	1	42*	42*	11*
CCc1nnc(NS(=O)(=O)c2ccc(N/C=C\C(=O)c3ccc(F)cc3)cc2)s1	-6	9	0	48*	61*	23*
Cc1nc(SCC(=O)c2ccccc2)[nH]c(=O)c1Oc1ccc(Cl)cc1	-17	4	3	41*	35*	8.5*
SMILES	GRIN3A LBD mod	NadD block	FAS TE block	rCAG RNA binder	rCAG bind conf	DNA CAG counter	others
O=C(O)c1ccccc1NS(=O)(=O)c1ccc2ccccc2c1	-9	-7	-2	39*	28	6.1*
O=C1NC(=S)S/C1=C\c1cc(Cl)cc(Cl)c1O	17*	5	-3	38*	47*	15*
Cc1ccc(C2=NC(=O)/C(=C/c3cc(O)c(O)c(Br)c3)S2)cc1	4	20	31	84*	86*	52*
CCOC(=O)CN(C(=O)COc1nc(-c2ccccc2)cc(C)c1C#N)c1ccccc1C	2	1	45	3	.	.
Cc1cc(C(=O)Nc2cccc(/C=C/C(=O)O)c2)c(C)o1	1	1	-3	5	.	.
CCOC(=O)c1c(N)sc(=S)c2c1CCC2	-3	8	-10	36*	54*	23*	dCAG dye DR=>30
CCN1CCCCC(NC(=O)c2ccccc2C)C1=O (configuration not stated)	.	.	.	-1	.	.
CCCCNC(=O)c1nc(C2CCN(S(=O)(=O)c3csc(C(=O)O)c3)CC2)oc1-c1ccccc1	.	-5	-1	44*	39*	11*	dCAG dye DR=>30
O=C(Nc1ccc(Cl)cc1)OC[C@@H]1CSCCS(=O)(=O)N1	.	.	.	1	.	.
COc1cc(/C=N/NC(=O)c2cc(-c3ccccc3)nc3ccccc23)ccc1O	6	12	10	19	.	.
COC(=O)[C@H](C(C)C)N(CCc1cn(Cc2ccc(C)cc2)nn1)S(=O)(=O)c1ccccc1Br	.	.	.	4	.	.
Cc1cccc(NC(=O)N2CCC(N(C)CCC(C)C)CC2)c1	.	.	.	0	.	.
COC(=O)c1[nH]c2ccc(C)cc2c1NC(=O)C1=COCCO1	0	3	-10	1	.	.
COC(=O)c1ccc(CSc2nc3scc(-c4cccs4)c3c(=O)[nH]2)o1	-11	34*	7	35*	32	14*
Cc1ccc2nc(CN(C)C(=O)[C@@H](Cc3ccccc3)NC(=O)[C@H]3O[C@@H](n4cnc(C(N)=O)n4)[C@H](O)[C@@H]3O)[nH]c2c1	.	.	.	5	.	.
Cc1cccc(OCC(=O)Nc2cccc(C(=O)Nc3ccccc3C(=O)O)c2)c1	3	0	6	71*	66*	29*
CN(/N=C/c1ccccc1Cl)c1ncc(Cl)cc1C(F)(F)F	-1	1	22	0	.	.
O=C1Nc2ccc(Br)cc2/C1=C/C(=O)c1ccc2c(c1)OCO2	0	17	4	44*	26	14*
O=C(CCCCCN1C(=O)C2C3C=CC(C3)C2C1=O)N1CCN(c2ncccn2)CC1 (configuration not stated)	.	.	.	0	.	.
COc1ccccc1C(=O)NC1CCCCN(Cc2ccc(Cl)cc2)C1=O (configuration not stated)	.	.	.	2	.	.
O=C1NC(=Nc2ccccc2Cl)S/C1=C\c1ccc(C(=O)O)cc1	0	-2	-1	1	.	.
